PubChem BioAssay (NCI)
About 79,000 compounds went through this panel and 15% of them were active in at least one assay; those are over-represented in the sample as a whole. Active and inactive are the calls of the source. Rule as the data show it: active = growth inhibition above about 70%; inactive = the rest.

How the values were obtained:
[1] = NCI Yeast Anticancer Drug Screen. Data for the mlh1 strain (AID 171);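 also: 0% = growth of vehicle-treated control cultures of the same strain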; details: S. cerevisiae mlh1 strain growth inhibition, active compounds read high
Summary of the method: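 Steps: expose the defined-mutant yeast strain to compound; expose a parallel culture to vehicle; measure growth; express compound effect as inhibition relative to the vehicle culture.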

[2] = NCI Yeast Anticancer Drug Screen. Data for the sgs1 strain (AID 173);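 also: 0% = growth of vehicle-only control cultures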; details: S. cerevisiae sgs1 mutant, active compounds read high
Summary of the method: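 Treat defined-mutant yeast with compound; measure growth; calculate inhibition relative to vehicle-treated cells.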

[3] = NCI Yeast Anticancer Drug Screen. Data for the mlh1 rad18 strain (AID 175); details: S. cerevisiae mlh1 rad18 strain growth inhibition, active compounds read high
Summary of the method: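 Test agents were incubated with a yeast strain of defined genotype (DNA damage repair defect). Inhibition of growth was derived by comparison with vehicle-exposed cultures.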

[4] = NCI Yeast Anticancer Drug Screen. Data for the rad18 strain (AID 177); details: S. cerevisiae rad18 mutant growth inhibition, active compounds read high
Summary of the method: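 A genetically defined yeast mutant impaired in DNA damage repair was treated with test compounds, then its growth was measured against cultures receiving vehicle alone.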

[5] = NCI Yeast Anticancer Drug Screen. Data for the wt1 strain (AID 149);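 also: 0% = growth of vehicle-treated wt1 cultures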; details: S. cerevisiae wt1 strain (SPY 50644) growth inhibition, active compounds read high
Summary of the method: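 Measured: growth of wt1 yeast under compound versus vehicle treatment, reported as inhibition.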

[6] = NCI Yeast Anticancer Drug Screen. Data for the rad50EPP+ strain (AID 151);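 also: 0% = growth of vehicle-treated control cultures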; details: S. cerevisiae rad50 mutant strain, active compounds read high
Summary of the method: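 Exposing the rad50EPP+ strain to each compound, growth was compared with vehicle-only cultures to give inhibition.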

[7] = NCI Yeast Anticancer Drug Screen. Data for the mgt1 strain (AID 153); details: S. cerevisiae mgt1 mutant growth inhibition, active compounds read high
Summary of the method: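 Genetically defined yeast (mgt1) treated with compound; inhibition of growth expressed against vehicle-treated controls.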

[8] = NCI Yeast Anticancer Drug Screen. Data for the rad50 strain (AID 155);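 also: 0% = growth of vehicle-only cultures of the same strain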; details: S. cerevisiae rad50 strain growth inhibition, active compounds read high
Summary of the method: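 Growth of the mutant yeast was measured after compound exposure and referenced to vehicle-treated cultures.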

[9] = NCI Yeast Anticancer Drug Screen. Data for the mec2-1 strain (AID 157); details: S. cerevisiae mec2-1 strain, active compounds read high
Summary of the method: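 Readout is yeast growth inhibition, normalised to vehicle-treated controls, in the mec2-1 strain exposed to compound.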

[10] = NCI Yeast Anticancer Drug Screen. Data for the rad14 strain (AID 159);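 also: 0% = growth of vehicle-treated control cultures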; details: S. cerevisiae rad14 strain growth inhibition, active compounds read high
Summary of the method: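 Here, inhibition of yeast growth was measured after compound exposure, using a strain with a genetic defect in DNA damage repair and vehicle-treated cultures as the reference.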

[11] = NCI Yeast Anticancer Drug Screen. Data for the sgs1 mgt1 strain (AID 161);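 also: 0% = growth of cultures given vehicle only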; details: S. cerevisiae sgs1 mgt1 strain, active compounds read high
Summary of the method: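 Percent growth inhibition was derived by comparing compound-exposed mutant yeast with vehicle-exposed cultures. The strain carries alterations in DNA damage repair.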

[12] = NCI Yeast Anticancer Drug Screen. Data for the CLN2oe strain (AID 163);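 also: 0% = growth of vehicle-only control cultures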; details: S. cerevisiae CLN2oe strain, active compounds read high
Summary of the method: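 Values reflect how much compound exposure reduced yeast growth, referenced to vehicle-exposed cells. Assay organism is a strain with a defined genetic change affecting cell-cycle control.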

[13] = NCI Yeast Anticancer Drug Screen. Data for the cln2 rad14 strain (AID 165);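 also: 0% = growth equal to vehicle treated cultures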; details: S. cerevisiae cln2 rad14 strain, active compounds read high
Summary of the method: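 Relative to vehicle controls, growth inhibition of compound-treated cln2 rad14 yeast was recorded.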

[14] = NCI Yeast Anticancer Drug Screen. Data for the bub3 strain (AID 167); details: S. cerevisiae bub3 mutant strain, active compounds read high
Summary of the method: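 Whole-cell yeast assay. The mutant strain was incubated with compounds, and growth inhibition was determined by comparison with vehicle-treated cells.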

[15] = NCI Yeast Anticancer Drug Screen. Data for the wt2 strain (AID 169);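 also: 0% = growth of vehicle-treated yeast cultures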; details: S. cerevisiae wt2 strain growth inhibition, active compounds read high
Summary of the method: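 Values express reduction in yeast growth under compound treatment, referenced to vehicle-treated cells.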

[16] = at 5.0 µM (retest, dose inferred, filed as 0.5)
[17] = at 50.0 µM (retest, dose inferred, filed as 5.0)

Measured: growth inhibition

CC(C)c1ccc(C2NC(=S)NC3=C2c2ccccc2C3=O)cc1 (centres undefined)
active: [3]; at 50.0 µM 74.1%
inactive: [1]; at 1.2 µM 10% | [1]; at 3.7 µM -1% | [1]; at 11.0 µM 3% | [1]; at 33.0 µM 26% | [1]; at 100.0 µM 52% | [2]; at 1.2 µM 23% | [2]; at 3.7 µM 12% | [2]; at 11.0 µM 16% | [2]; at 33.0 µM 26% | [2]; at 100.0 µM 43% | [3]; [16] -36% | [3]; [17] 32% | [4]; at 1.2 µM 2% | [4]; at 3.7 µM 8% | [4]; at 11.0 µM 10% | [4]; at 33.0 µM 13% | [4]; at 100.0 µM 38%

Cc1cnccc1N=Nc1ccc(N(C)C)cc1
inactive: [5]; at 1.2 µM -5% | [5]; at 3.7 µM -6% | [5]; at 11.0 µM -8% | [5]; at 33.0 µM 1% | [5]; at 100.0 µM 1% | [6]; at 1.2 µM 2% | [6]; at 3.7 µM 3% | [6]; at 11.0 µM 7% | [6]; at 33.0 µM 43% | [7]; at 1.2 µM 2% | [7]; at 3.7 µM -2% | [7]; at 11.0 µM 2% | [7]; at 33.0 µM 31% | [7]; at 100.0 µM 41% | [8]; at 1.2 µM -4% | [8]; at 3.7 µM -4% | [8]; [16] -109% | [8]; at 11.0 µM 13% | [8]; at 33.0 µM 27% | [8]; [17] -2% | [8]; at 100.0 µM 37% | [9]; at 1.2 µM -3% | [9]; at 3.7 µM 1% | [9]; [16] -42% | [9]; at 11.0 µM -21% | [9]; at 33.0 µM -4% | [9]; [17] -34% | [9]; at 50.0 µM 30.9% | [9]; at 100.0 µM 3% | [10]; at 1.2 µM -3% | [10]; at 3.7 µM -5% | [10]; at 11.0 µM 12% | [10]; at 33.0 µM 39% | [10]; at 100.0 µM 51% | [11]; [16] -23% | [11]; [17] 46% | [11]; at 50.0 µM 65.8% | [12]; at 1.2 µM 3% | [12]; at 3.7 µM 8% | [12]; at 11.0 µM 15% | [12]; at 33.0 µM 30% | [12]; at 100.0 µM 30% | [13]; [16] -43% | [13]; [17] -19% | [13]; at 50.0 µM 34% | [14]; at 1.2 µM 8% | [14]; at 3.7 µM 10% | [14]; [16] -33% | [14]; at 11.0 µM 14% | [14]; at 33.0 µM 32% | [14]; [17] 69% | [15]; at 1.2 µM 0% | [15]; at 3.7 µM -1% | [15]; at 11.0 µM 2% | [15]; at 33.0 µM 13% | [15]; at 100.0 µM 4% | [1]; at 1.2 µM -1% | [1]; at 3.7 µM 1% | [1]; at 11.0 µM 0% | [1]; at 33.0 µM 24% | [1]; at 100.0 µM 31% | [2]; at 1.2 µM 2% | [2]; at 3.7 µM 3% | [2]; at 11.0 µM 32% | [2]; at 33.0 µM 52% | [2]; at 100.0 µM 49% | [3]; [16] -95% | [3]; [17] -7% | [3]; at 50.0 µM 36.1% | [4]; at 1.2 µM -4% | [4]; at 3.7 µM -4% | [4]; at 11.0 µM 9% | [4]; at 33.0 µM 25% | [4]; at 100.0 µM 30%
active: [6]; at 100.0 µM 90% | [8]; at 50.0 µM 81.8% | [14]; at 50.0 µM 89% | [14]; at 100.0 µM 79%

O=C1C(C(O)(C(F)(F)F)C(F)(F)F)CCC1C(O)(C(F)(F)F)C(F)(F)F (centres undefined)
active: [13]; [16] 83%
inactive: [5]; at 1.2 µM 3% | [5]; at 3.7 µM 6% | [5]; at 11.0 µM 8% | [5]; at 33.0 µM 19% | [5]; at 100.0 µM 33% | [6]; at 1.2 µM -3% | [6]; at 3.7 µM -2% | [6]; at 11.0 µM 3% | [6]; at 33.0 µM 18% | [6]; at 100.0 µM 10% | [7]; at 1.2 µM 1% | [7]; at 3.7 µM 2% | [7]; at 11.0 µM 8% | [7]; at 33.0 µM 9% | [7]; at 100.0 µM 34% | [8]; at 1.2 µM -4% | [8]; at 3.7 µM -14% | [8]; [16] 2% | [8]; at 11.0 µM -22% | [8]; at 33.0 µM 3% | [8]; [17] 33% | [8]; at 50.0 µM 22.3% | [8]; at 100.0 µM 30% | [9]; at 1.2 µM 7% | [9]; at 3.7 µM 8% | [9]; [16] 9% | [9]; at 11.0 µM 10% | [9]; at 33.0 µM 20% | [9]; [17] 26% | [9]; at 50.0 µM 42.6% | [9]; at 100.0 µM 32% | [10]; at 1.2 µM 4% | [10]; at 3.7 µM 6% | [10]; at 11.0 µM 14% | [10]; at 33.0 µM 28% | [10]; at 100.0 µM 49% | [11]; [16] 4% | [11]; [17] 54% | [11]; at 50.0 µM 67.3% | [12]; at 1.2 µM 5% | [12]; at 3.7 µM 2% | [12]; at 11.0 µM 8% | [12]; at 33.0 µM 27% | [12]; at 100.0 µM 42% | [13]; [17] 46% | [13]; at 50.0 µM 14.2% | [14]; at 1.2 µM -1% | [14]; at 3.7 µM 0% | [14]; [16] -12% | [14]; at 11.0 µM 0% | [14]; at 33.0 µM 11% | [14]; [17] 32% | [14]; at 50.0 µM 28.4% | [14]; at 100.0 µM 24% | [15]; at 1.2 µM 1% | [15]; at 3.7 µM 4% | [15]; at 11.0 µM 8% | [15]; at 33.0 µM 23% | [15]; at 100.0 µM 39% | [1]; at 1.2 µM 5% | [1]; at 3.7 µM 7% | [1]; at 11.0 µM 11% | [1]; at 33.0 µM 22% | [1]; at 100.0 µM 33% | [2]; at 1.2 µM 3% | [2]; at 3.7 µM 8% | [2]; at 11.0 µM 9% | [2]; at 33.0 µM 28% | [2]; at 100.0 µM 43% | [3]; [16] 2% | [3]; [17] 49% | [3]; at 50.0 µM 69.5% | [4]; at 1.2 µM 4% | [4]; at 3.7 µM 6% | [4]; at 11.0 µM 3% | [4]; at 33.0 µM -2% | [4]; at 100.0 µM 11%
